High-throughput results (PubChem)
DAX1 inh-1: inhibits human nuclear receptor DAX1; P51843; HEK293 Gal4-DAX1 luciferase reporter, luminescence; inhibition, % at 6.75 µM; 340,000 compounds, 0.99% hits; AID 504766;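 active means inhibition above the mean over all tested compounds plus 3 SD, cut at about 4.2% in these data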;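 further: 0% = DAX1-transfected cells with DMSO and 100% = empty-vector control cells with DMSO; inhibition shows as a rise in luminescence from relieved DAX1 repression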
Target sequence (P51843 207-470 limits assumed): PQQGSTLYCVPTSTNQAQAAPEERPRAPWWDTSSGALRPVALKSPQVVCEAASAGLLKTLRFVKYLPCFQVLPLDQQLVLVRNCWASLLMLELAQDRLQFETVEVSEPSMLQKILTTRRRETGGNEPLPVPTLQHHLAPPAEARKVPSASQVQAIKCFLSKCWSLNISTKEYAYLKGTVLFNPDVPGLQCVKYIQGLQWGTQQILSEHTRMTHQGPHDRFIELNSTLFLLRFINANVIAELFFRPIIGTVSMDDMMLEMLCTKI
hcDAF-12 act: H. contortus DAF-12 activation, primary screen; HEK293 hcDAF-12 lit1-tk-luc reporter, luminescence; 0% DMSO, 100% Δ7-dafachronic acid; activation, % at 6.8 µM; 370,000 compounds, 1.4% hits; AID 652067;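 active means activation above the mean of all tested compounds plus 3 SD, cut at about 5.5% in these data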;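 further: 100% = response to 3 µM Δ7-dafachronic acid high control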
ssDAF12 agonist: activates DAF-12 receptor from parasite S. stercoralis | activation, % at 6.8 µM | HEK293 ssDAF-12/GRIP1 lit1-tk-luc reporter, luminescence; % of 3 µM dafachronic acid response | 370,000 compounds, 1% hits;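 active means activation above the mean over all tested compounds plus 3 SD, cut at about 0.9% in these data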;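 further: 0% = DMSO-only wells and 100% = 3 µM delta7-dafachronic acid wells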
AHR activator: human AHR activation. AHR-responsive luciferase reporter cells, luminescence. activation, % at 5 µM. 320,000 compounds, 2.5% hits; in the data active means activation above about 47%;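 further: 0% = vehicle wells and 100% = reference agonist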
DAX1 inh-2: blocks DAX1 repression of SF-1 activated StAR promoter. HEK293T StAR-luciferase reporter, SF-1/DAX-1 repression relief. inhibition, % at 6.8 µM. AID 652010. 370,000 compounds, 1.1% hits;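 active means inhibition above the mean over all tested compounds plus 3 SD, cut at about 3.6% in these data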;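 further: 0% = DAX-1 cells with DMSO and 100% = cells lacking DAX-1 with DMSO; higher inhibition means more luminescence from relief of DAX-1 repression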
hgDAF12 agonist: agonists of H. glycines DAF-12 nuclear receptor | HEK293 GAL4-hgDAF12 UAS-luciferase reporter, agonist luminescence; normalized to butyrate control | activation, % at 6.8 µM | 370,000 compounds, 1.8% hits | AID 687014;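 active means activation above a cutoff set at the mean of all screened compounds plus 3 SD, cut at about 10% in these data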;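 further: 0% = DMSO wells and 100% = sodium butyrate wells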
Starred values were filed as active, the others as inactive; . = no result shown. Compounds with a hit are over-represented: about 5.7% of the library has one in this group of screens.

SMILES | DAX1 inh-1 | hcDAF-12 act | ssDAF12 agonist | AHR activator | DAX1 inh-2 | hgDAF12 agonist
COc1ccc(Nc2nc3ccccc3n3cnnc23)cc1 | 0.1 | -1.5 | -1.9 | 71.7* | -0.8 | -1.6
O=C(Cc1nnc(NC(=O)Nc2ccc(F)cc2)s1)Nc1ccccc1 | 0.9 | -0.9 | 1.1* | 3.9 | -0.1 | -3.6
O=C1NC(c2cccc([N+](=O)[O-])c2)=CCN1c1ccccc1O | 1.4 | 0.8 | 2.3* | 3.6 | 0.4 | 4.4
Cc1nc(/N=C(\N)NC(=O)c2ccccc2)nc2ccccc12 | 0.2 | . | . | 63.1* | . | .
Clc1ccc2c(NCc3cccs3)ncnc2c1 | -0.8 | -1.4 | -0.8 | 21.9 | -1.0 | -4.2
CCN1C(=O)/C(=C/C=C2/CCCN2C)OC1=S | 0.1 | 0.8 | -0.6 | 22.2 | 0.5 | 13.1*
C/C=C/c1ccccc1OCCCN1CCC(C(O)(c2ccccc2)c2ccccc2)CC1 | . | 0.4 | -1.2 | . | -0.2 | -0.9
CC1=NN(c2nc(-c3ccc(C)cc3)cs2)C(=O)C1N=Nc1ccccc1O (stereo not drawn) | . | 1.8 | 0.9* | 50.6* | -0.2 | 1.0
CC(C)N(c1nnc(N)s1)C(C)C | 5.0* | 2.5 | -0.4 | 2.0 | -0.8 | -0.2
O=[N+]([O-])c1ccc(NN=CCCc2ccccc2)nc1 | 1.1 | 1.1 | -0.2 | . | 1.4 | 12.5*
O=Cc1cc2ccccc2nc1SCCCF | 0.9 | 3.9 | -1.0 | 5.7 | 0.8 | -1.3
O=C(Cn1ncc(N2CCCC2)c(Cl)c1=O)c1ccc(Cl)cc1 | 3.9 | 0.6 | 1.6* | 5.8 | 1.9 | 4.4
O=C(O)c1cc(-c2ccc3c(c2)OCO3)nc2ccc(Cl)cc12 | -0.3 | 5.8* | 0.6 | 10.8 | 1.0 | 1.2
Cc1csc(=O)n1CC(=O)OCC(=O)c1ccc(Br)cc1 | 0.6 | 0.2 | -0.3 | -2.2 | -0.4 | 4.5
O=C(/C=C/c1ccco1)Nc1ccccn1 | -1.5 | 3.9 | -0.5 | 0.3 | 1.1 | 13.1*
CCN(CC)S(=O)(=O)c1ccc(O)c(NC(=O)c2cc(-c3cc(OC)c(OC)c(OC)c3)nc3ccccc23)c1 | 1.1 | . | . | 2.3 | . | .
CN(Cc1ccccc1)C(=O)c1[nH]cnc1C(=O)Nc1ccc(Cl)cc1 | -1.7 | -0.3 | -1.5 | 65.6* | -1.1 | 0.4
O=C(NCc1cccnc1)c1cc2nc(-c3ccc4c(c3)OCO4)cc(C(F)(F)F)n2n1 | 1.3 | -1.3 | -1.5 | 9.6 | 0.6 | 1.2
CN(CC(=O)Nc1ccccc1Cl)C(=O)c1ccc(COc2ccccc2)cc1 | 0.1 | -0.2 | -1.5 | 0.5 | -0.8 | -1.2
COc1ccc(CN2CCNC(=O)C2CC(=O)N(C)CCCN2CCOCC2)cc1C (stereo not drawn) | 0.9 | -1.1 | -1.3 | -2.1 | 1.1 | -0.5
C[C@@H]1O[C@@H](n2c3ccc(Cl)cc3c3ccc4c5cc(Cl)ccc5[nH]c4c32)[C@H](O)[C@H](O)[C@H]1O | . | 1.3 | -1.5 | . | 0.0 | 0.6
CCOc1ccc(N(Cc2ccc(C(=O)O)cc2)S(=O)(=O)c2ccc(C)cc2)cc1 | 0.8 | 1.6 | 1.5* | -1.6 | -0.8 | 1.7
CCN(CC(=O)Nc1c(F)cccc1F)C(=O)CCSc1ccc(F)cc1 | 0.7 | 0.2 | -1.5 | 7.9 | -0.8 | 1.4
CCNS(=O)(=O)c1ccc(-c2ccc(-n3cnnn3)cc2)cc1 | 6.3* | 0.1 | -0.6 | -0.8 | -0.9 | -3.1
O=C(NCCCCCCOC1=NS(=O)(=O)c2ccccc21)C(=O)Nc1ccccc1 | -0.2 | -0.8 | -1.5 | 3.7 | 0.5 | 11.0*
SMILES | DAX1 inh-1 | hcDAF-12 act | ssDAF12 agonist | AHR activator | DAX1 inh-2 | hgDAF12 agonist
O=C1NC2(Nc3ccccc31)C(=O)Nc1ccccc12 (stereo not drawn) | 1.0 | 0.9 | -0.3 | 51.1* | 0.8 | 4.1
Cc1ccc(C(=O)OCc2nc3ccccc3s2)o1 | 0.3 | 5.8* | 0.4 | 12.9 | 3.2 | 8.3
O=C(Nc1cc(Cl)ccc1-n1cncn1)c1cc(F)c(F)c(F)c1F | -0.7 | -0.7 | -1.0 | 55.8* | -3.0 | 0.6
CNNC(=O)C(=O)NNS(=O)(=O)c1ccccc1 | 5.8* | 2.8 | -0.4 | 0.0 | 0.6 | -0.4
COc1ccc(-c2ccc3c(N)c(C(=O)c4cccc(OC)c4)sc3n2)cc1 | -0.2 | 0.0 | -0.3 | 77.3* | 0.3 | 4.5
CC(C(=O)NC1CCCc2ccccc21)N1CCN(c2ccc(F)cc2)CC1 (stereo not drawn) | -2.2 | 2.6 | -0.4 | 10.2 | -0.8 | -1.4
COc1ccc(-c2cc3nc4n(c(=O)c3s2)CCCCC4)cc1 | 7.8* | 5.1 | 0.1 | -2.9 | 2.9 | 9.6
O=C(Nc1ccccc1C(=O)NC(Cc1c[nH]c2ccccc12)C(=O)O)c1ccco1 (stereo not drawn) | 1.0 | 2.3 | 1.4* | 13.0 | -0.2 | 4.0
Clc1ccc(-c2cc(-c3nnc4sc(Cc5cccs5)nn34)[nH]n2)cc1 | . | -0.9 | -0.7 | . | -0.7 | -3.6
CCc1sc(C(=O)Nc2ccc(N3CCOCC3)cc2)cc1C | -0.7 | -1.9 | -1.2 | -4.3 | 0.3 | 8.6
